Laboratory results from PubChem BioAssay.
The source made the active and inactive calls.

Tests used:
[1] = test system: Plasmodium falciparum Sir2 (PF13_0152, Sir2A); experiment: pfSir2 binders on small-molecule microarrays, primary screen, biochemical, small-molecule microarray, 635 nm fluorescence (AID 1098); conditions: small-molecule microarray binding, fluorescence 635 nm; higher = more signal;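 further: score merges spot fluorescence intensity with its signal-to-noise ratio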
[2] = small-molecule microarray binders of probe aDKK1, primary screen, biochemical, biotinylated probe, 635/667 nm fluorescence (AID 1099); conditions: higher = more signal;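 further: score merges 667nm spot fluorescence with signal to noise across triplicate slides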
[3] = small-molecule microarray binders of probe aCHRDL2, primary screen, biochemical, biotinylated probe, 635/667 nm fluorescence (AID 1100); conditions: higher = more signal
[4] = splicing luciferase reporter signal modulators, primary screen, spliceosome inhibition project, cell-based, HEK293, splice +/- reporter (AID 1101); conditions: luminescence, 24 h, higher = more signal, called active from +8 up or from −8 down;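 further: HEK293 cells carrying a splicing-competent luciferase reporter gene; test concentration not given here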
[5] = biological target: Fibroblast growth factor 10 (Homo sapiens) (UniProt O15520); experiment: FGF10 binders on small-molecule microarrays, primary screen, biochemical, small-molecule microarray, 635 nm fluorescence (AID 1102); conditions: FGF10 binding, fluorescence 635 nm, higher = more signal
Fibroblast growth factor 10 (Homo sapiens), sequence (O15520 whole entry, looked up): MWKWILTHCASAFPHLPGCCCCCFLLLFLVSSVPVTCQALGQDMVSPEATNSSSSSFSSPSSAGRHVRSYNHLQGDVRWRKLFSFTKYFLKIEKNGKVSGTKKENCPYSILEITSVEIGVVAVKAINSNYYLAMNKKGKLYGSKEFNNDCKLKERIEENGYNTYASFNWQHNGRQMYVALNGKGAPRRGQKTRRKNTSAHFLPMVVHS

[6] = test system: glycogen synthase kinase-3 (GSK3A per assay name; protocol says GSK3B); experiment: GSK3 binders on small-molecule microarrays, primary screen, biochemical, small-molecule microarray, 635 nm fluorescence, GSK3A (AID 1103); conditions: small-molecule microarray binding, fluorescence 635 nm; higher = more signal; further: the record names both GSK3A and GSK3B
[7] = biological target: Epidermal growth factor receptor (Homo sapiens) (UniProt P00533); experiment: EGFR binders on small-molecule microarrays, primary screen, biochemical, small-molecule microarray, 635 nm fluorescence (AID 1104); conditions: EGFR binding, higher = more signal;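 further: score merges 667 nm emission intensity with spot signal to noise over triplicate slides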
Epidermal growth factor receptor (Homo sapiens), sequence (P00533 whole entry, looked up): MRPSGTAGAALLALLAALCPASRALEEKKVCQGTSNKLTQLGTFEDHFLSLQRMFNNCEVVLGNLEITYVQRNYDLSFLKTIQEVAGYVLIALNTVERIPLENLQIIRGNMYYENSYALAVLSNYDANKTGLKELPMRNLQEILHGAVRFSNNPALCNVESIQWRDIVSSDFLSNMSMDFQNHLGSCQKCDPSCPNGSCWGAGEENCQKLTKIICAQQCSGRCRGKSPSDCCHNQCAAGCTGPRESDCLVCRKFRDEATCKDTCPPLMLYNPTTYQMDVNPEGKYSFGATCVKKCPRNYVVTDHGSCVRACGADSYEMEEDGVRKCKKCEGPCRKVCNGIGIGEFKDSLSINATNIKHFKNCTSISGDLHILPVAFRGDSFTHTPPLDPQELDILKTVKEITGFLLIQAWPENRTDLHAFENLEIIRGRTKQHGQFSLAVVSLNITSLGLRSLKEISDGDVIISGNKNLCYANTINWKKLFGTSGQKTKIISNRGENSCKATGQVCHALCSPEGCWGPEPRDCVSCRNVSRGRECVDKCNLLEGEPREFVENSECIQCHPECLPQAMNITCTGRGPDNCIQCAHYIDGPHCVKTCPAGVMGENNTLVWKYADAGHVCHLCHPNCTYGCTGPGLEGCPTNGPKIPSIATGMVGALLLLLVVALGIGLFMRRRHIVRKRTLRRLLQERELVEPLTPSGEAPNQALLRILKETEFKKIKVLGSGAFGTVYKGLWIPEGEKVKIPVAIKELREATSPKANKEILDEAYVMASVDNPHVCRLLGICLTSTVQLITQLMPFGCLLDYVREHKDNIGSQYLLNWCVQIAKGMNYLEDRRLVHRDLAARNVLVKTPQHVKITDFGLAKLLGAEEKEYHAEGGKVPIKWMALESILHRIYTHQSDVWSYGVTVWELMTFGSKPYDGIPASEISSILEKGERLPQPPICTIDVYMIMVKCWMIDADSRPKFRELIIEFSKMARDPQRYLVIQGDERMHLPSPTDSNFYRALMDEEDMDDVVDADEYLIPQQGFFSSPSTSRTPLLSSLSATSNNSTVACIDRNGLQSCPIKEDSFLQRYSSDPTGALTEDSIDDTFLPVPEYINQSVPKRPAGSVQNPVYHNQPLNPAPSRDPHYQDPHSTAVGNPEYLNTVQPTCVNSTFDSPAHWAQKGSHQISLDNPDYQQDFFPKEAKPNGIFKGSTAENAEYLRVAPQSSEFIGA

[8] = biological target: Follistatin-related protein 3 (Homo sapiens) (UniProt O95633); experiment: FSTL3 binders on small-molecule microarrays, primary screen, biochemical, small-molecule microarray, 635 nm fluorescence (AID 1105); conditions: FSTL3 binding, higher = more signal;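 further: score merges emission near 667 nm and signal to noise per printed spot across three slides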
Follistatin-related protein 3 (Homo sapiens), sequence (O95633 whole entry, looked up): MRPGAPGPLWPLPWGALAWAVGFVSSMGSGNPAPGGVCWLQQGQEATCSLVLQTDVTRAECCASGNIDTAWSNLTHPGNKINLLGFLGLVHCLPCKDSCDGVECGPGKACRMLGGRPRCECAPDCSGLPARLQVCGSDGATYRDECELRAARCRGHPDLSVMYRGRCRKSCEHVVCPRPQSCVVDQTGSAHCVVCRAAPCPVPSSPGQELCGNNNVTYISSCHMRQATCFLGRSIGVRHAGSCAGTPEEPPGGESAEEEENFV

[9] = biological target: Dickkopf-related protein 1 (Homo sapiens) (UniProt O94907); experiment: DKK1 binders on small-molecule microarrays, primary screen, biochemical, small-molecule microarray, 635 nm fluorescence scan (AID 1106); conditions: DKK1 binding, higher = more signal;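 further: score merges emission near 667 nm with signal to noise over three replicate slides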
Dickkopf-related protein 1 (Homo sapiens), sequence (O94907 whole entry, looked up): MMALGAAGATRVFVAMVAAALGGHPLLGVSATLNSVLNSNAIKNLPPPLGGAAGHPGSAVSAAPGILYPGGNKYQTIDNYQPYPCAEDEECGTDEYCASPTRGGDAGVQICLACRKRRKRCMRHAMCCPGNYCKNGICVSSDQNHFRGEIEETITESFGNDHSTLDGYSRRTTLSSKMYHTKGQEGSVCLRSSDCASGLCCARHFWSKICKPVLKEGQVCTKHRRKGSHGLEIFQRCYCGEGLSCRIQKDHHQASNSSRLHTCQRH

[10] = test system: Inhibin beta A chain (activin A); experiment: INHBA (activin A) binders on microarrays, primary screen, biochemical, small-molecule microarray, 635 nm fluorescence scan (AID 1107); conditions: small-molecule microarray binding, higher = more signal;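 further: mouse activin A protein probed at 4.33 µg/mL on printed slides; score merges bound-protein fluorescence near 667 nm with spot signal-to-noise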
[11] = test system: Human papillomavirus type 1a protein E7 (residues 44-93); experiment: HPV1a E7 fragment binders on microarrays, primary screen, biochemical, small-molecule microarray, residues 44-93, 635 nm fluorescence (AID 1108); conditions: small-molecule microarray binding, fluorescence 635 nm; higher = more signal;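 further: E7 fragment applied at 1 µg/mL in TBST for 1 h at 4 C; score combines spot fluorescence with its signal to noise ratio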
[12] = modulators of HCV replicon luciferase signal, primary screen, HCV replication inhibitor project, Huh7 cells, luciferase reporter (AID 1109); conditions: 48 h, higher = more signal;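 further: huh7 hepatoma cells harbouring a luciferase neomycin HCV replicon reporter; luciferase luminescence as measure of HCV replicon replication; test concentration not given here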
[13] = biological target: Left-right determination factor 2 (Homo sapiens) (UniProt O00292); experiment: LEFTY2 binders on small-molecule microarrays, primary screen, biochemical, small-molecule microarray, 635 nm fluorescence scan (AID 1110); conditions: LEFTY2 binding, higher = more signal
Left-right determination factor 2 (Homo sapiens), sequence (O00292 whole entry, looked up): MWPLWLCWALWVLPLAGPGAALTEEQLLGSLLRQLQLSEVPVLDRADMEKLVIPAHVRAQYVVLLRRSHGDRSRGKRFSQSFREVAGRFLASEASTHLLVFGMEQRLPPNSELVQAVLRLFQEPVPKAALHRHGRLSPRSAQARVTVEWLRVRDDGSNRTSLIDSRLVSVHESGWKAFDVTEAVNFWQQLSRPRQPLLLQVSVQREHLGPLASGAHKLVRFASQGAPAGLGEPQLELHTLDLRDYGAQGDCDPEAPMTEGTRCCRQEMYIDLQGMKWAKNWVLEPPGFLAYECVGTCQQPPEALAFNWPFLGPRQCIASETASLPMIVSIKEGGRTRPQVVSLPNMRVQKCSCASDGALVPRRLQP

[14] = biological target: Calmodulin-1 (Homo sapiens) (UniProt P0DP23); experiment: CALM1 binders on microarrays, EGTA buffer, profiling panel, biochemical, small-molecule microarray, Cy5-labelled CALM1 (AID 1111); conditions: Cy5-CALM1 binding fluorescence, higher = more signal;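 further: labelled calmodulin applied in Tris saline Tween buffer holding calcium plus EGTA and DTT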
[15] = biological target: Calmodulin-1 (Homo sapiens) (UniProt P0DP23); experiment: calcium-bound CALM1 binders on microarrays, profiling panel, artefact control for SMM control-protein annotation, biochemical, small-molecule microarray, Cy5-labelled CALM1, plus calcium (AID 1112); conditions: Cy5-CALM1 binding fluorescence, higher = more signal;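 further: score merges spot fluorescence with signal to noise from triplicate slides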
[16] = small-molecule microarray binders of probe aWnt5a, primary screen, biochemical, biotinylated probe, 635/667 nm fluorescence (AID 1113); conditions: higher = more signal;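 further: score merges 667 nm fluorescence intensity with signal-to-noise per printed feature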
[17] = small-molecule microarray binders of probe aShh, primary screen, biochemical, biotinylated probe, 635/667 nm fluorescence (AID 1114); conditions: higher = more signal;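 further: probe is biotin-labelled aShh protein from a stem cell growth factor screen; measures binding of labelled protein to compounds printed on the slide; score merges feature fluorescence at 667 nm with signal-to-noise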
[18] = small-molecule microarray binders of probe aNog, primary screen, biochemical, biotinylated probe, 635/667 nm fluorescence (AID 1115); conditions: higher = more signal;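 further: probe is biotinylated aNog protein used at 0.15 µg/mL for 1 h at 4 C; z-score combines 667 nm fluorescence of each spot with its signal to noise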
[19] = biological target: Torsin-1A-interacting protein 1 (Homo sapiens) (UniProt Q5JTV8); experiment: LAP1 binders from COS7 cell lysate, primary screen, small-molecule microarray, 635/667 nm fluorescence (AID 1116); conditions: COS7-hLAP1 lysate binding, 635 nm fluorescence, higher = more signal
Torsin-1A-interacting protein 1 (Homo sapiens), sequence (Q5JTV8 whole entry, looked up): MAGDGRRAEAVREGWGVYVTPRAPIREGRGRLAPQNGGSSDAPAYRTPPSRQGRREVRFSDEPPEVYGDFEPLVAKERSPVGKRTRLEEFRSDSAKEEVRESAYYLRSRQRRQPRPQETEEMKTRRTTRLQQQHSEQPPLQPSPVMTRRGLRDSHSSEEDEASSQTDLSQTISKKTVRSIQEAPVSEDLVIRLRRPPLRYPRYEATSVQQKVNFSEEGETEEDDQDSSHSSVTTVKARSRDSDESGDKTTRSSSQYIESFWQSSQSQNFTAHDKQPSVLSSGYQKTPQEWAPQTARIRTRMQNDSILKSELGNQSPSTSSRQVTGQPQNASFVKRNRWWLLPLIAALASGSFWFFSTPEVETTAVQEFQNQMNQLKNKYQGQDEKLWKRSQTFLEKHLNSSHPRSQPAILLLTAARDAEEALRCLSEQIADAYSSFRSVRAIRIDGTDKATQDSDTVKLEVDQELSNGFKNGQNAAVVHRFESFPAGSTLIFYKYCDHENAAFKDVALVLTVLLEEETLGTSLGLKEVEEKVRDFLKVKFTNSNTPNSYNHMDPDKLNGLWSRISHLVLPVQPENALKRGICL

[20] = biological target: Alpha-bungarotoxin (Bungarus multicinctus) (UniProt P60615); experiment: alpha-bungarotoxin binders on microarray, profiling panel, artefact control for SMM control protein annotation, biochemical, small-molecule microarray, Alexa647 label, 635/667 nm fluorescence (AID 1117); conditions: alpha-BTX-A647 binding fluorescence, higher = more signal
Alpha-bungarotoxin (Bungarus multicinctus), sequence (P60615 whole entry, looked up): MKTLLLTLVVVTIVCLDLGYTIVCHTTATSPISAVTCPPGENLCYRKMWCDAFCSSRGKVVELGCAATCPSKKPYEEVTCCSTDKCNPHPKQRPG

Row | Compound | composite z-score [1] | composite z-score [2] | composite z-score [3] | z-score [4] | composite z-score [5] | composite z-score [6] | composite z-score [7] | composite z-score [8] | composite z-score [9] | composite z-score [10] | composite z-score [11] | z-score [12] | composite z-score [13] | composite z-score [14] | composite z-score [15] | composite z-score [16] | composite z-score [17] | composite z-score [18] | composite z-score [19] | composite z-score [20]
1 | COCCOC(=O)N1C(=O)[C@@]2(c3cc(C#CCC(C(=O)OC)C(=O)OC)ccc31)[C@H](c1ccc(O)cc1)N1[C@H](c3ccccc3)[C@H](c3ccccc3)OC(=O)[C@H]1[C@@H]2C(=O)Nc1nc2ccccc2s1 | 1.54 | 0.595 | 0.481 | -1.12 (inactive) | 0.972 | 1.27 | 0.594 | 1.38 | 0.91 | 1.11 | 1.11 | -0.149 | 0.616 | 1.38 | -0.563 | -0.0684 | -0.017 | 0.112 | 0.83 | 2.23
2 | COC(=O)[C@@]1(Cc2ccccc2)[C@H]2c3cc(C(=O)N(C)C)n(Cc4ccc(S(C)(=O)=O)cc4)c3C[C@H]2CN1C(=O)c1ccccc1 | 0.308 | 1.1 | 1.22 | 0.376 (inactive) | 0.648 | 0.0903 | -0.366 | -0.0624 | -0.618 | 0.749 | -1.1 | -0.912 | -0.115 | 1.69 | 1.11 | 0.0613 | 0.954 | 0.35 | 1.29 | 0.548
3 | COc1ccc([Si](C)(C)[C@@H]2[C@@H](CC(=O)N3Cc4ccccc4C[C@H]3CO)O[C@]3(C(=O)N(Cc4ccc(N5CCOC5=O)cc4)c4ccccc43)[C@H]2C)cc1 | 1.09 | -0.115 | -0.271 | -1.36 (inactive) | 0.723 | 0.969 | 0.916 | 1.24 | 0.945 | 1.03 | 0.225 | -3.78 | 0.874 | -0.422 | -0.497 | -0.119 | 0.0639 | -0.339 | 1.86 | 1.42
4 | COc1ccccc1CN1C(=O)c2ccccc2[C@](Cc2ccccc2I)(C(=O)NCC(C)C)[C@@H]1c1ccc(CO)cc1 | 1.66 | 0.736 | 1.01 | 0.0236 (inactive) | -0.0272 | -0.0773 | -1.19 | -0.408 | -1.27 | -0.316 | -0.237 | -0.921 | -1.25 | -0.313 | -0.18 | -0.0529 | -0.0243 | 0.215 | 0.078 | 0.237
5 | O=C1N(Cc2ccccc2)c2ccccc2C[C@@]12COC(c1ccc(OCCCO)cc1)=N2 | 1.32 | 1.79 | 1.12 | -0.136 (inactive) | 0.596 | 1.31 | -0.433 | 0.0633 | -0.318 | 1.13 | 1.24 | -1.08 | -0.56 | 0.993 | 0.749 | 0.02 | 0.0018 | 1.39 | 1.58 | 0.802
6 | C=C(COC)/C(=C/C[C@H](OC(C)=O)c1ccccc1OCCO)c1cc(C(=O)OC)ccc1OC | 0.989 | -0.103 | -0.0952 | -0.907 (inactive) | 1.05 | 0.196 | -0.607 | 0.186 | 0.189 | 0.289 | 0.992 | -1.91 | -0.138 | -0.471 | -1.12 | -0.124 | 0.13 | -0.194 | -0.134 | 1.63
7 | C=CCNC(=O)[C@H]1[C@@H]2C(=O)O[C@@H](c3ccccc3)[C@@H](c3ccccc3)N2[C@@H](c2ccc(OCCO)cc2)[C@]12C(=O)Nc1ccc(C#CC3(O)CCCCCC3)cc12 | 1.19 | 0.514 | 0.446 | -0.313 (inactive) | 1.29 | 1.3 | 0.982 | 1.29 | 0.527 | 0.996 | 1.24 | -2.33 | 0.954 | 1.29 | 0.229 | -0.0607 | -0.0146 | 0.74 | 1.47 | 1.74
8 | COc1cc(OC)c(C(O)C2C=CC3C(=O)N(c4ccccc4)C(=O)C3N2Nc2ccc(C(C)C)cc2)cc1Br (stereo not given) | 0.891 | 0.671 | 0.605 | -0.603 (inactive) | 0.909 | 1.3 | 0.21 | 0.839 | 0.245 | 0.735 | 1.22 | -0.533 | 0.513 | 1.34 | 0.382 | 0.238 | 0.158 | 1.68 | 0.695 | 1.92
9 | CC(C)C[C@@H]1NC(=O)[C@@H]2C[C@H](C(=O)NCCCCCCNC(=O)CS)[C@H](c3cccc(OCCO)c3)N2C1=O | 1.65 | -0.0594 | 0.237 | -0.356 (inactive) | 1.31 | 1.29 | 0.876 | 1.52 | 1.4 | 0.626 | 1.47 | -0.319 | 0.622 | 1.03 | 0.264 | 0.0375 | 0.0611 | -0.0172 | 1.06 | 2.02
10 | COc1ccc(NN2C(C(O)c3ccc(I)cc3)C=CC3C(=O)N(C4CCCCC4)C(=O)C32)cc1 (stereo not given) | 0.404 | 0.519 | 0.792 | 0.293 (inactive) | 1.33 | 1.31 | 0.479 | 1.46 | 0.0284 | 0.504 | 1.43 | -2.6 | 0.349 | 1.21 | 0.679 | 0.18 | -0.147 | 0.261 | 0.811 | 1.45
11 | C[C@@H]1NC(=O)C([C@@H](C)OCc2ccccc2)NC(=O)[C@@]23C(=O)N[C@@H](Cc4ccccc4)C2[C@H](C)[C@@]2(C)O[C@H]2C3/C=C/C/C=C\CNC1=O (stereo not given in full) | 1.58 | -0.76 | -0.751 | 0.531 (inactive) | 0.224 | -0.297 | -0.506 | 0.11 | 0.382 | 1.44 | -0.663 | -0.914 | -0.238 | -1.17 | -1.85 | -0.172 | 0.299 | -0.423 | -0.215 | -0.0334
